Assay results from PubChem BioAssay AID602143 (Vanderbilt Specialized Chemistry Center, 2011).
Where “and” joins values, the source holds several entries; their conditions need not be identical. Identical values can stand only once. Unmarked numbers belong to inactive results. Calls of active or inactive are those of the source. No stated cut-off is given here; in the data, active means remaining activity below about 50%; inactive means the rest.

The molecules below were run against Phospholipase D2 (Homo sapiens) (UniProt O14939) (assay: PLD2 inhibitors in cells, cell-based, HEK293, single concentration (AID 602143;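 further: tested at 200 nM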)). Conditions: HEK293 cellular PLD2 activity, percent of control; active compounds read low.
Chain of Phospholipase D2 (Homo sapiens) (O14939 whole entry, looked up): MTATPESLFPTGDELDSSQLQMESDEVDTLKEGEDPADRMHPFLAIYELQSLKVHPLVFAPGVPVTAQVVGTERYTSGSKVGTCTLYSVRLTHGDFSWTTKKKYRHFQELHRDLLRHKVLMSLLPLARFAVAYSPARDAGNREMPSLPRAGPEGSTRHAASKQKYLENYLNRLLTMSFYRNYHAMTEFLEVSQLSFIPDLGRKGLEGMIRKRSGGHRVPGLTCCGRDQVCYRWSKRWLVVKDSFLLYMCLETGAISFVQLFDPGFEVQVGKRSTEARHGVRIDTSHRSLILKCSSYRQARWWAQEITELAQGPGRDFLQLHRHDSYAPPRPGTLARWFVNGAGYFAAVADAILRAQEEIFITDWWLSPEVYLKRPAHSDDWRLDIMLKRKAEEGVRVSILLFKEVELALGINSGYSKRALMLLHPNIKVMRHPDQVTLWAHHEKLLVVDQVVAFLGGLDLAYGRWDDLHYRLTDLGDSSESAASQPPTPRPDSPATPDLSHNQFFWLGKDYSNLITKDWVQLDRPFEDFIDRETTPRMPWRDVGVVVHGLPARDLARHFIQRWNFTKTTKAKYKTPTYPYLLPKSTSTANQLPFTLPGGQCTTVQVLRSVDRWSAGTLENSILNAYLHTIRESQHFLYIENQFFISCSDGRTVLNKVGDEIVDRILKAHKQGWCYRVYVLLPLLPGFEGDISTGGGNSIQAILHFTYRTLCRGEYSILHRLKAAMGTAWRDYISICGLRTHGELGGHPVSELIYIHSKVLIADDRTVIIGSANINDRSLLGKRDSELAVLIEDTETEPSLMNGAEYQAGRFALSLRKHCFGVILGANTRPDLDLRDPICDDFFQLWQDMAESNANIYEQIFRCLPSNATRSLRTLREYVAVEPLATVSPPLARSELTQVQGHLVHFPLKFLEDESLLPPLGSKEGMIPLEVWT
Chain of Phospholipase D2 (Homo sapiens) (O14939 whole entry, looked up): as above

Row | SMILES | remaining activity
1 | O=C(NCCN1CCC2(CC1)C(=O)NCN2c1cccc(F)c1)c1ccc(-c2ccccc2)cc1 | 101%
2 | Nc1cccc(Cl)c1C(=O)NCCN1CCC2(CC1)C(=O)NCN2c1ccccc1 | 100%
3 | O=C(c1ccc2ccccc2c1)N1CC(N2CCC3(CC2)C(=O)NCN3c2ccccc2)C1 | 72.6%
4 | Cc1ccccc1C(=O)N(CCN1CCC2(CC1)C(=O)NCN2c1cccc(F)c1)C(=O)c1ccccc1C | 106%
5 | O=C(NCCCCCCN1CCC2(CC1)C(=O)NCN2c1ccccc1)c1ccc2ccccc2c1 | 133%
6 | O=C(C1C[C@H]1c1ccccc1)N1CC(N2CCC(n3c(=O)[nH]c4ccccc43)CC2)C1 (stereo not given in full) | 87.7%
7 | O=C(NCCN1CCC2(CC1)C(=O)NCN2c1ccccc1)c1cnc2ccccc2n1 | 101%
8 | O=C(NCCN1CCC2(CC1)C(=O)NCN2c1ccc(F)cc1)c1cc2ccccc2[nH]1 | 8.73% (active)
9 | C[C@H](CN1CCC2(CC1)C(=O)NCN2c1ccccc1)NC(=O)c1cc(Br)c(Br)o1 | 85.7%
10 | O=C(Cc1ccccc1Br)NCCN1CCC2(CC1)C(=O)NCN2c1cccc(F)c1 | 117%
11 | O=C(NCCN1CCC2(CC1)C(=O)NCN2c1ccc(Cl)cc1)c1cc2ccccc2[nH]1 | 48.1% (active)
12 | O=C(NCCN1CCC2(CC1)C(=O)NCN2c1ccc(F)c(F)c1)c1ccc2ccccc2c1 | 40.1% (active)
13 | O=C(NCCN1CCC2(CC1)C(=O)NCN2c1ccccc1)c1ccnnc1 | 101%
14 | O=C(NCCN1CCC2(CC1)C(=O)NCN2c1ccccc1)c1cccc(Cl)n1 | 52.9%
15 | O=C(NCCN1CCC2(CC1)C(=O)NCN2c1ccccc1)C1CCc2ccccc2C1 (stereo not given) | 50.3% and 75.3%
16 | O=C(NCCN1CCC2(CC1)C(=O)NCN2c1ccc(F)cc1)c1ccc(F)cc1 | 46.9% (active)
17 | O=C(c1ccc(F)c(F)c1)N1CCC[C@@H]1CN1CCC2(CC1)C(=O)NCN2c1ccccc1 | 124%
18 | C[C@@H](CN1CCC2(CC1)C(=O)NCN2c1ccc(F)c(F)c1)NC(=O)c1cc2cc(F)ccc2[nH]1 | 4.81% (active)

Row | SMILES | remaining activity
19 | C[C@@H](CN1CCC2(CC1)C(=O)NCN2c1ccc(F)c(F)c1)NC(=O)c1ccc2ccccc2c1 | 51.2%
20 | C[C@H](N)CN1CCC2(CC1)C(=O)NCN2c1ccccc1 (tested in a mixture with another compound) | 74.1%
21 | C[C@@H](CN1CCC2(CC1)C(=O)NCN2c1ccccc1)NC(=O)c1ccc(F)c(F)c1 | 54.7%
22 | O=C(NCCN1CCC2(CC1)C(=O)NCN2c1cccc(F)c1)C(c1ccccc1)c1ccccc1 | 92.3%
23 | C[C@@H](CN1CCC2(CC1)C(=O)NCN2c1ccc(F)c(F)c1)NC(=O)c1ccc(F)cc1 | 23.6% (active)
24 | O=C(NCCN1CCC2(CC1)C(=O)NCN2c1cccc(Cl)c1)c1ccc2ccccc2c1 | 72%
25 | O=C(c1cnc2ccccc2c1)N1CCC[C@@H]1CN1CCC2(CC1)C(=O)NCN2c1ccccc1 | 106%
26 | C[C@H](CN1CCC2(CC1)C(=O)NCN2c1ccccc1)NC(=O)c1ccc(F)cc1 | 81.7%
27 | O=C(NCCN1CCC2(CC1)C(=O)NCN2c1ccc(Cl)cc1)c1cnc2ccccc2c1 | 29.7% (active)
28 | O=C(NCCCN1CCC2(CC1)C(=O)NCN2c1ccccc1)c1ccc2ccccc2c1 | 98%
29 | O=C(NCCN1CCC2(CC1)C(=O)NCN2c1ccc(F)cc1)c1cnc2ccccc2c1 | 24% (active)
30 | COc1cc(C(=O)NCCN2CCC3(CC2)C(=O)NCN3c2ccccc2)ccc1N | 38.8% (active)
31 | O=C(NCCN1CCC2(CC1)C(=O)NCN2c1ccc(Cl)cc1)c1ccc(Cl)cc1 | 49% (active)
32 | O=C(NCCN1CCC2(CC1)C(=O)NCN2c1cccc(F)c1)c1cc(C(F)(F)F)ccc1C(F)(F)F | 87.9%
33 | O=C(NCCN1CCC2(CC1)C(=O)NCN2c1cccc(F)c1)c1c(F)cccc1F | 88%
34 | O=C(NCCN1CCC2(CC1)C(=O)NCN2c1cccc(F)c1)C12CC3CC(CC(C3)C1)C2 | 87.1%
35 | O=C1c2ccccc2C(=O)N1CCCN1CCC2(CC1)C(=O)NCN2c1ccccc1 | 81%
